Measured values reported in PubChem BioAssay (Tox21).
Results filed as inconclusive are left out. Calls of active or inactive are those of the source. Unless noted, calls come from the whole dose curve; as a rule, active = well fitted curve in the direction sought with a large enough effect in the repeat runs; inconclusive = weak or mixed curves; inactive = no such curve, though single readings can be large; an effect the other way counts as inactive or inconclusive.

Tests used:
[1] = target: Thyrotropin receptor (Homo sapiens) (UniProt P16473); experiment: qHTS assay to identify small molecule antagonists of the thyroid stimulating hormone receptor (TSHR) signaling pathway (AID 1259385; calls by dose curve; note: nearly all actives have a fitted effect of over 20% in size)
Chain of Thyrotropin receptor (Homo sapiens) (P16473 whole entry, looked up): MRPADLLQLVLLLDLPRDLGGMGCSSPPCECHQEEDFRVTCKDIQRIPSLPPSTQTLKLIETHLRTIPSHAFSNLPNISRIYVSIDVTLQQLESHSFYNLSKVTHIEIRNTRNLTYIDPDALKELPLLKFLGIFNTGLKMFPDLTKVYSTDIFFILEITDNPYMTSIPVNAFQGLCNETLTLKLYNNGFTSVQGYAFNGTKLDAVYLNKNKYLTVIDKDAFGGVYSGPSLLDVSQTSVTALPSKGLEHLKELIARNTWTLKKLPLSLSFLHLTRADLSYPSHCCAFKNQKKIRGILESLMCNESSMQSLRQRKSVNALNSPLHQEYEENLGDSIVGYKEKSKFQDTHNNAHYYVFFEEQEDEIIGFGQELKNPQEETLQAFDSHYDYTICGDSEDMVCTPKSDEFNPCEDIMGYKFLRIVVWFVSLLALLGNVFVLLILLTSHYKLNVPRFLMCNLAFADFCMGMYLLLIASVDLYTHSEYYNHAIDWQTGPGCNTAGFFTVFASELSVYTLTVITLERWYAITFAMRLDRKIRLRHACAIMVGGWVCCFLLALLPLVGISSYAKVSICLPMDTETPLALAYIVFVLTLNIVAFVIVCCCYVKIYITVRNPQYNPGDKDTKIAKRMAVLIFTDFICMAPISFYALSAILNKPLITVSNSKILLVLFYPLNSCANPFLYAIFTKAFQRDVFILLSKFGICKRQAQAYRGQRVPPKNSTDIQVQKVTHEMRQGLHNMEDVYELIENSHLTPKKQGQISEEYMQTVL
How it was run: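 Antagonist mode: compound-treated TSHR-expressing HEK293 cells were stimulated with 1.5 ng/mL TSH (final) in presence of Ro20-1724 for 30 min at RT. HTRF cAMP detection after 1 h; each compound tested at 15 concentrations, triplicate.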

[2] = qHTS assay to identify small molecule agonists of the estrogen receptor alpha (ER-alpha) signaling pathway in the presence of an antagonist - cell viability counter screen (AID 1259386);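 note: series mostly up to about 92 µM; cells exposed to compounds for 22 h at 37 °C before the viability read; nearly all actives have a fitted effect of over 30% in size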
How it was run: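 Viability counter screen using VM7Luc4E2 (full-length ER-alpha, four ERE-luciferase). The cells were treated with compounds alongside ICI-182,780 10.0nM for 22hr, and live-cell protease fluorescence was quantified with CellTiter-Fluor.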

[3] = target: Progesterone receptor (Homo sapiens) (UniProt P06401); experiment: qHTS assay to identify small molecule agonists of the progesterone receptor (PR) signaling pathway (AID 1346784; calls by dose curve; note: nearly all actives have a fitted effect of over 30% in size)
Chain of Progesterone receptor (Homo sapiens) (P06401 whole entry, looked up): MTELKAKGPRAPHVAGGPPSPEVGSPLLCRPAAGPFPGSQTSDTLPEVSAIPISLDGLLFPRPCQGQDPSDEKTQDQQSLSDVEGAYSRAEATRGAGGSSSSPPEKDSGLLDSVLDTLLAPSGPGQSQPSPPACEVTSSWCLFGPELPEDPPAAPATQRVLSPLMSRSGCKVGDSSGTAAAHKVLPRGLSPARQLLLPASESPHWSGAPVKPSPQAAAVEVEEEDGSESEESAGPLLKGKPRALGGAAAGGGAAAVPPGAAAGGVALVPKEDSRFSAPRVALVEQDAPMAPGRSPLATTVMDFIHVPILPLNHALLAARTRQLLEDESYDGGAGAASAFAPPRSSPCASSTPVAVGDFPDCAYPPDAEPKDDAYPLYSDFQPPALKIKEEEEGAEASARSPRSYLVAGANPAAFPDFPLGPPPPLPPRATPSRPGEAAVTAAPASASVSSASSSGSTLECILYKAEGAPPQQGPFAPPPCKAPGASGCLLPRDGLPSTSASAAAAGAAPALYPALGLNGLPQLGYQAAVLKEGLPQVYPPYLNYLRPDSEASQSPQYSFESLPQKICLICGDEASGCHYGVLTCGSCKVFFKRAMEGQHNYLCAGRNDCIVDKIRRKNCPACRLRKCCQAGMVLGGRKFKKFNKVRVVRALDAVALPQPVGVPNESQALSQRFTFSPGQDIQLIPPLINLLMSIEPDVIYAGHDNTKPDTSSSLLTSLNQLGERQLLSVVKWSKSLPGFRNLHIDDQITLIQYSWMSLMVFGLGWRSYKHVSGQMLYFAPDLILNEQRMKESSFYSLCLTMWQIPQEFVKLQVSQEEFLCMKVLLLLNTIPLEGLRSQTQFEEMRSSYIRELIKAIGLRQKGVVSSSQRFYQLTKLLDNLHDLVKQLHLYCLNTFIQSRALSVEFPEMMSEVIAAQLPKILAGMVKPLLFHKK
How it was run: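 Using charcoal-stripped serum (2%) to limit endogenous steroids, PR-UAS-bla HEK 293T cells received compounds for 16 hr at 37C after 6 hr plating; beta-lactamase FRET fluorescence was recorded following 2 hr substrate loading at room temperature.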

[4] = qHTS assay to identify small molecule antagonists of the TGF-beta/Smad signaling pathway - cell viability counter screen (AID 1346824); note: nearly all actives have a fitted effect of over 50% in size
How it was run: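 Cytotoxicity counter-screen run in the same wells as the beta-lactamase Smad reporter read: CellTiter-Glo luminescence after 30 min at room temperature. HEK 293T SBE-bla cells had 5 hr compound exposure at 37 C with TGF-beta1 (0.25 ng/mL stock).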

[5] = qHTS assay to identify small molecule agonists of the TGF-beta/Smad signaling pathway - cell viability counter screen (AID 1346829); note: top concentration of the series differs between compounds; nearly all actives have a fitted effect of over 45% in size
How it was run: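 Tox21 qHTS format: SBE-bla HEK 293T cells treated with DMSO-dissolved compounds for 5 hr; CellTiter-Glo luminescence after 30 min at room temperature.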

[6] = qHTS assay to identify small molecule agonists of the TGF-beta/Smad signaling pathway (AID 1346859; active = well fitted activation curve with a large enough effect in the signal ratio in the repeat runs, not every such curve was filed as active; the % refers to the signal ratio; note: series mostly up to about 77 µM)
How it was run: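 Stable Smad binding element-beta-lactamase HEK 293T cells; 5 hr compound exposure at 37 C under 5% CO2; 2 hr room-temperature substrate step; fluorescence excited at 405 nm, collected at 460 nm and 530 nm.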

[7] = target: Thyrotropin-releasing hormone receptor (Homo sapiens) (UniProt P34981); experiment: qHTS assay to identify small molecule antagonists of the thyrotropin-releasing hormone receptor (TRHR) signaling pathway (AID 1346877; active = well fitted inhibition curve with a large enough effect in the repeat runs, not every such curve was filed as active; note: series mostly up to about 51 µM)
Chain of Thyrotropin-releasing hormone receptor (Homo sapiens) (P34981 whole entry, looked up): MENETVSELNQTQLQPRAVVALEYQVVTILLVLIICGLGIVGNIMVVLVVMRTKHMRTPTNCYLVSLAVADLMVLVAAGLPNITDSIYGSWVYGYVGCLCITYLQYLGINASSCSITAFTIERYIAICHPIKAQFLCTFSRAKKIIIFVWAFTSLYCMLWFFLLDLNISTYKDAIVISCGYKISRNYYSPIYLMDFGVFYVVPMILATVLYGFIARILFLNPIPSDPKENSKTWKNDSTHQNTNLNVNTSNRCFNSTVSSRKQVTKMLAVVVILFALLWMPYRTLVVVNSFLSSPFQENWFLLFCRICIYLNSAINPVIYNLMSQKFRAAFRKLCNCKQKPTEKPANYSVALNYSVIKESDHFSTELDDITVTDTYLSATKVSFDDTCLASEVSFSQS
How it was run: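 Following an 18 h incubation at 37 °C and a 2 h calcium dye load, TRHR-HEK293 cells were exposed to compound (5 min, room temperature) and challenged with TRH, 1 nM final.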

[8] = target: Thyrotropin-releasing hormone receptor (Homo sapiens) (UniProt P34981); experiment: qHTS assay to identify small molecule agonists of the thyrotropin-releasing hormone receptor (TRHR) signaling pathway (AID 1346891; calls by dose curve;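 note: HEK293 cells expressing TRHR with calcium dye readout; series mostly up to about 58 µM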)
How it was run: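 In 1536-format, 1500 TRHR-Hek293 cells per well grew 18 h, took up calcium dye for 2 h at 37 °C, received compound, and were read kinetically; 15-point titrations, triplicates.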

[9] = Human pregnane X receptor (PXR) small molecule agonists, qHTS cell viability counter screen (AID 1346977); note: nearly all actives have a fitted effect of over 50% in size
How it was run: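 Readout is CellTiter-Fluor fluorescence from PXR-Luc HepG2 cells. Plated cells rested 5hr, then were treated with compounds for 24hr at 37C and 5% CO2, with reagent present during the last hour.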

[10] = Caspase-3/7 induction in HepG2 cells by small molecules, qHTS assay (AID 1346978); note: nearly all actives have a fitted effect of over 15% in size
How it was run: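 Caspase-3/7 induction was measured by Caspase-Glo 3/7 luminescence (30 min, room temperature) after a 17 hr compound exposure of wild-type HepG2 cells seeded at 2,000 per well and pre-incubated 5 hr.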

[11] = Caspase-3/7 induction in CHO-K1 cells by small molecules, qHTS cell viability counter screen (AID 1346979); note: nearly all actives have a fitted effect of over 35% in size
How it was run: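 To flag cytotoxic compounds, treated CHO-K1 wild-type cells were given CellTiter-Fluor at 16hr and read fluorescently after 1hr at 37C; the caspase-3/7 luminescence was measured in these same wells.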

[12] = Caspase-3/7 induction in CHO-K1 cells by small molecules, qHTS assay (AID 1346980); note: nearly all actives have a fitted effect of over 15% in size
How it was run: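 Luminescent Caspase-Glo 3/7 read (30min, room temperature) quantified apoptosis induction. Cells were wild-type CHO-K1, treated with compound for 17hr at 37 C and 5% CO2.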

[13] = Caspase-3/7 induction in HepG2 cells by small molecules, qHTS cell viability counter screen (AID 1346981); note: series mostly up to about 92 µM; nearly all actives have a fitted effect of over 30% in size
How it was run: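 Viability determined by CellTiter-Fluor fluorescence in HepG2 wells also used for the luminescent Caspase-Glo 3/7 read. Compounds were present for 16 hr at 37 C, 5% CO2 before reagent addition.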

[14] = target: Nuclear receptor subfamily 1 group I member 2 (Rattus norvegicus) (UniProt Q9R1A7); experiment: Rat pregnane X receptor (rPXR) activation by small molecules, qHTS assay (AID 1346983); settings: rPXR luciferase reporter cells, One-Glo luminescence, 24 h; max activation: hits give high values; note: nearly all actives have a fitted effect of over 20% in size
Chain of Nuclear receptor subfamily 1 group I member 2 (Rattus norvegicus) (Q9R1A7 whole entry, looked up): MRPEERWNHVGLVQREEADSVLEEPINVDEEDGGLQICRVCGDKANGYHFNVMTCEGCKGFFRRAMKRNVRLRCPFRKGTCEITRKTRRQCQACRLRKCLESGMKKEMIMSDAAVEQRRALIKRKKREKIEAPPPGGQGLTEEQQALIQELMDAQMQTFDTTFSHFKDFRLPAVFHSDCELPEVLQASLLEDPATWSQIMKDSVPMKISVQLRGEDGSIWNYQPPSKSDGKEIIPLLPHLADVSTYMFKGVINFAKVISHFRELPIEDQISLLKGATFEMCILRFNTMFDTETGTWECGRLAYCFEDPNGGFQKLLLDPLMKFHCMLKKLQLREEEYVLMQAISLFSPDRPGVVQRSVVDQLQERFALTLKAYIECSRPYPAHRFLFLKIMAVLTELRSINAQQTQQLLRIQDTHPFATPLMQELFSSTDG
How it was run: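 Luminescent readout (One-Glo luciferase, 30 min room temperature) followed 24 hr compound treatment at 37 C of rPXR cells plated 2,000 per well and preincubated 5hr; qHTS format with compounds delivered in DMSO.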

[15] = target: Progesterone receptor (Homo sapiens) (UniProt P06401); experiment: qHTS assay to identify small molecule antagonists of the progesterone receptor (PR) signaling pathway (AID 1346795; active = well fitted inhibition curve with a large enough effect in the signal ratio in the repeat runs, not every such curve was filed as active; the % refers to the signal ratio)
How it was run: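 Inhibition of R5020-induced (1 nM final) beta-lactamase reporter signal in PR-UAS-bla HEK293T cells was scored by FRET fluorescence after overnight (16 hr) compound treatment.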

[16] = qHTS assay to identify small molecule antagonists of the progesterone receptor (PR) signaling pathway - cell viability counter screen (AID 1346798); note: series mostly up to about 92 µM; nearly all actives have a fitted effect of over 50% in size
How it was run: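 ATP content as viability readout: CellTiter-Glo luminescence, 30 min room temperature, in PR-UAS-bla HEK293T cells after 16 hr compound/R5020 treatment at 37C and 5% CO2.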

[17] = qHTS assay to identify small molecule agonists of the progesterone receptor (PR) signaling pathway - cell viability counter screen (AID 1346799; calls by dose curve; note: nearly all actives have a fitted effect of over 45% in size)
How it was run: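 Cytotoxicity in PR-bla HEK293T cells: 16 h compound, 37C; CellTiter-Glo added post-FRET read; luminescence after 30 min RT.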

[18] = target: Nuclear receptor subfamily 1 group I member 2 (Homo sapiens) (UniProt O75469); experiment: Human pregnane X receptor (PXR) small molecule agonists, qHTS assay (AID 1346982); note: nearly all actives have a fitted effect of over 35% in size
Chain of Nuclear receptor subfamily 1 group I member 2 (Homo sapiens) (O75469 whole entry, looked up): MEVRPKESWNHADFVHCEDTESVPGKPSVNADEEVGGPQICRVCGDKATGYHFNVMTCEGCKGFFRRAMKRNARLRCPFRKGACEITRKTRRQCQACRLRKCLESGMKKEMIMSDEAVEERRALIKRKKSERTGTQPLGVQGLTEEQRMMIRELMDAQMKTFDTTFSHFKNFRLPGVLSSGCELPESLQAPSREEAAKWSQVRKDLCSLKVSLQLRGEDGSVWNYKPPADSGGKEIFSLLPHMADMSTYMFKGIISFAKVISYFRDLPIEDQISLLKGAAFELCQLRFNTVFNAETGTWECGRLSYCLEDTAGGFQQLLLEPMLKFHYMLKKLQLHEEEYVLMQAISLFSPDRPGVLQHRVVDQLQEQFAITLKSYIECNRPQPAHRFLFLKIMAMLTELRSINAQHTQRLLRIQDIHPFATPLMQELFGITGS
How it was run: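 Compound-induced hPXR transactivation of a CYP3A4 luciferase reporter was scored in HepG2 PXR-Luc cells over 24 hr at 37 C, 5% CO2, by luminescence.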
% is set by controls: 0 for no effect and ±100 for the full control effect.

Cc1onc(-c2ccccc2)c1-c1ccc(S(N)(=O)=O)cc1
inactive: Potency [1] | outcome [2] | Potency [3] | outcome [4] | outcome [5] | outcome [6] | outcome [7] | outcome [8] | Potency [9] | outcome [10] | Potency [11] | outcome [12] | outcome [13] | max activation [14] -3.92%

Oc1cc(O)c2c(c1)O[C@H](c1ccc(O)c(O)c1)[C@H](O)C2
inactive: Potency [1] | outcome [2] | Potency [15] | Potency [16] | Potency [17] | outcome [4] | outcome [5] | Potency [9] | outcome [10] | Potency [11] | outcome [12] | outcome [13]

CCCCCCOC(=O)CC(CC(=O)OCCCCCC)(OC(=O)CCC)C(=O)OCCCCCC
inactive: Potency [1] | outcome [2] | Potency [15] | Potency [16] | outcome [4] | outcome [5] | outcome [6] | Potency [9] | outcome [10] | Potency [11] | outcome [12] | outcome [13] | Potency [18]

CCCc1ccccc1O
inactive: Potency [1] | outcome [2] | Potency [15] | Potency [16] | Potency [17] | outcome [4] | outcome [5] | outcome [6] | outcome [7] | outcome [8] | Potency [9] | outcome [10] | Potency [11] | outcome [12] | Potency [18]

CC(C)(C)OC(=O)N1C[C@@H](F)C[C@H]1C(=O)O
inactive: Potency [1] | outcome [2] | Potency [3] | Potency [16] | Potency [17] | outcome [4] | outcome [5] | outcome [7] | outcome [8] | Potency [9] | outcome [10] | Potency [11] | outcome [12] | outcome [13] | Potency [18]

CCN1CCCC(OC(=O)C(c2ccccc2)c2ccccc2)C1 (stereo not given)
inactive: Potency [1] | outcome [2] | Potency [3] | outcome [4] | outcome [5] | outcome [6] | outcome [7] | outcome [8] | outcome [10] | Potency [11] | outcome [12] | outcome [13] | Potency [18] | max activation [14] 0.492%

CCCCCCCCC=O
inactive: Potency [1] | outcome [2] | Potency [15] | Potency [16] | outcome [5] | Potency [9] | Potency [11] | outcome [12] | outcome [13]

COc1cccc(OC)c1
inactive: Potency [1] | outcome [2] | Potency [15] | Potency [16] | Potency [17] | outcome [4] | outcome [5] | outcome [7] | outcome [8] | Potency [9] | Potency [11] | outcome [12] | outcome [13]

CCCCCCCCCCCCI
inactive: Potency [1] | outcome [2] | Potency [15] | Potency [16] | Potency [17] | outcome [4] | outcome [5] | outcome [7] | outcome [8] | Potency [9] | outcome [10] | Potency [11] | outcome [12] | outcome [13] | Potency [18]
